LmPK inh: blocks Leishmania mexicana pyruvate kinase activity | AID 1721 | Q27686 | purified LmPK, Kinase-Glo ATP luminescence, 1 h | hit rate 0.37% among 290,000 | Potency, µM (top dose mostly 57.5 µM), actives largely listed as inhibitors; active means well fitted curve in the direction sought with a large enough effect; inconclusive means small, poorly fitted or top-dose-only effect, or another doubt; inactive means no such curve, though single readings can be large; an effect the other way counts as inactive or inconclusive
Target sequence (Q27686 whole entry, looked up): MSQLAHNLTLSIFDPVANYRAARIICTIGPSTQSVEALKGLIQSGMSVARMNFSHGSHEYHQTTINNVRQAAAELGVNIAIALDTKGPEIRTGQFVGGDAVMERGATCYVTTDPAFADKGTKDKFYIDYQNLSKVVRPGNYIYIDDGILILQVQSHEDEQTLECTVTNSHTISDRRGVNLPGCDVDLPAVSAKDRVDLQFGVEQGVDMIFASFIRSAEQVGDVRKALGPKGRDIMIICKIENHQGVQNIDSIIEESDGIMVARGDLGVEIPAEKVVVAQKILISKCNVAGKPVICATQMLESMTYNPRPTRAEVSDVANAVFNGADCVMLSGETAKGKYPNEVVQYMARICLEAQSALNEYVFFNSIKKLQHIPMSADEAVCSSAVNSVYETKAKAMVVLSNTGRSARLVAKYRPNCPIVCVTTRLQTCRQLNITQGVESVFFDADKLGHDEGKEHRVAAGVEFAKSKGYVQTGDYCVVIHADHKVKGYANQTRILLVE
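In 50 mM imidazole pH 7.2 with 7 mM MgCl2, LmPK (0.1 nM) turned over PEP (0.5 mM) and ADP (0.1 mM) for 1 h at room temperature. Luciferase read-out of ATP.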
CHX counter: counter-screen hit for Shiga toxin inhibitors, cycloheximide; cell reporter, cycloheximide protein synthesis inhibition counterscreen; max response, %; hit rate 12% among 300,000; AID 2314; in the data active means max response mostly above about 13%, no sharp cut-off; inactive means mostly below about 14%; further: read at 38.3 µM for the half of the compounds with a filed dose
TbPYK inhibitor: T. brucei pyruvate kinase inhibition. hit rate 0.12% among 410,000. TbPYK enzyme, Kinase-Glo Plus ATP luminescence, 45 min. Q57TT1. Potency, µM (series often up to 76.8 µM), most hits filed as inhibitors; active means well fitted curve in the direction sought with a large enough effect; inconclusive means small, poorly fitted or top-dose-only effect, or another doubt; inactive means no such curve, though single readings can be large; an effect the other way counts as inactive or inconclusive; further: nearly all actives have a fitted effect of over 50% in size
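TbPYK + substrate in 50 mM TEA pH 7.2, 100 mM KCl, 10 mM MgCl2, 0.05% BSA, 0.01% Tween-20; cpd pinned; ADP 130 uM final; 45 min RT; Kinase-Glo Plus 10 min; luminescence endpoint.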
Shiga inhibitor: Shiga toxin inhibition; Vero cells, Shiga toxin protein synthesis inhibition reporter; AID 2315; inhibition, % at 38.7 µM; hit rate 9.2% among 290,000; in the data active means inhibition mostly above about 28%, no sharp cut-off; inactive means mostly below about 43%
NS1 inh: influenza NS1 inhibition; Potency, µM (highest dose often 46.1 µM); hit rate 0.4% among 270,000; AID 2326; further: actives are rising curves; nearly all actives have a fitted effect of over 50% in size
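Compounds were scored for reversing the slow growth caused by influenza A NS1 in S. cerevisiae, measured by optical density at 600 nm. Assay medium contained 2% galactose at pH 6.0; NS1-free yeast of the same strain were the positive control.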
SARS PLpro yeast: inhibitors of SARS-CoV papain-like protease in yeast. S. cerevisiae expressing SARS-CoV PLpro, growth rescue. Potency, µM (titrated, usually from 32.9 µM), hits mostly activators. hit rate 0.19% among 330,000; further: nearly all actives have a fitted effect of over 55% in size
Numbers stand for hits; 0 = inactive; ? = inconclusive; - = no result given; [ ] = another dose, or the depositor's remark. The entries come from a sample that favours hits as a whole. Unless noted, the call rests on the fitted dose curve.

SMILES	LmPK inh	CHX counter	TbPYK inhibitor	Shiga inhibitor	NS1 inh	SARS PLpro yeast
CC(C)NCC(O)COc1ccc(COCCOC(C)C)cc1 (centres undefined)	-	0	0	28	?	-
CC1CC(=O)N(c2ccc(N(C)Cc3ccccc3)c([N+](=O)[O-])c2)C1=O (centres undefined)	0	18	0	54	-	0
Cc1nc(CNS(=O)(=O)c2ccc(Br)cc2)cs1	0	0	0	0	0	0
CC(C)C(=O)N1CCN(c2ccc(NC(=S)NC(=O)c3cc4ccccc4o3)cc2)CC1	0	33.4	0	75.5	0	0
COc1cccc(OCc2nc3ncc(Br)cc3[nH]2)c1	0	17	0	0	0	0
CCOc1ccc2oc(C(=O)NCC3CCCO3)c(C)c2c1 (centres undefined)	0	46	0	88	0	0
Cc1ccc(-c2nc3ncccc3o2)cc1NC(=O)c1ccc(-c2ccc(Cl)cc2)o1	-	-	0	-	-	-
C/C(=N\NC(=O)c1ccccc1O)c1c(O)cc(C)oc1=O	0	28	0	0	0	0
COc1ccc(Oc2ncc3ncc(=O)n(CCC#N)c3n2)cc1	-	-	0	-	-	-
Brc1ccc(OCc2nc3ccccc3[nH]2)cc1	0	55	0	94	0	0
C/C=C(\C)CN1CCC(n2nccc2NC(=O)c2ccc(OC)cc2)CC1	0	0	0	0	?	0
O=C(O)Cn1cc(/C=N/Nc2ccc([N+](=O)[O-])cn2)c2ccccc21	0	27.8	0	34.7	0	0
CN1OC[C@@H]2CN(C(=O)C(C)(C)C)[C@H](c3ccc(-c4cccnc4)cc3)C[C@@H]21	-	-	0	-	-	-
CC(=O)Nc1cccc(NC(=O)Nc2ccc(C)c(Cl)c2)c1	0	30	0	48	0	0
COc1ccc(CCNC(=O)CSc2nnnn2-c2cccc(C(C)=O)c2)cc1OC	-	-	0	-	-	-
COc1cccc(/C=N/NC(=O)COc2cccc3cccnc23)c1O	0	0	0	32.1	-	0
CCN1CCN(c2oc(/C=C/c3ccccc3)nc2C#N)CC1	0	42.1	0	0	0	0
Nn1c(SCC(=O)Nc2ccc3c(c2)OCCO3)nncc1=O	0	15.8	0	31.1	0	0
CN(C)CCN(C(=O)c1ccc2ccccc2c1)c1nc2ccc(F)cc2s1	0	18.1	0	0	0	0
N=C1S/C(=C\c2cn[nH]c2-c2ccc(F)cc2)C(=O)N1c1ccccc1F	0	20.0	0	0	?	0
CC(=O)Nc1sc(N/N=C\c2cccc(Cl)c2)nc1-c1cccs1	0	19	0	0	0	0
O=C(Nc1ccc2nn(-c3ccccc3)nc2c1)c1ccc(Br)o1	0	13.5	0	74.4	0	0
CC1=NN(C(N)=S)C(=O)C1N=Nc1ccccc1C(=O)O (centres undefined)	0	0	0	-	?	0
CN1CCN(CCC(=O)Nc2ccc3c(c2)OCO3)CC1	0	0	0	0	0	0
CCSc1nnc(NC(=O)Cc2ccc(OC)cc2)s1	0	0	0	0	0	0
SMILES	LmPK inh	CHX counter	TbPYK inhibitor	Shiga inhibitor	NS1 inh	SARS PLpro yeast
Cc1ccc([C@H]2C[C@@H](n3cc(C4CC4)nn3)[C@H](O)CN2CC2CCCCC2)cc1	-	-	0	-	-	-
Cc1nc2cc(NC(=O)Nc3ccc(N4CCOCC4)cc3)ccc2n1C	0	0	0	0	0	0
Nc1ccc(/C=C/c2ccc3ncccc3c2)cc1	0	38	0	85	0	0
O=C(Cn1nnc2ccccc2c1=O)NCCc1ccccc1	0	0	0	25	0	0
O=C(/C=C/c1ccco1)NC(=S)Nc1ccccc1O	0	19	0	92	0	0
CCCCN(CC)C(=O)c1nn(-c2ccc(OC)cc2)c(=O)c2c1c1ccccc1n2C	-	-	0	-	-	-
Cc1cc(Nc2ccc(F)c(F)c2)nc(-c2ccccc2O)n1	0	0	0	0	0	0
O=C1NC[C@H](CCCCN2C[C@H](Cc3ccccc3)N(Cc3ccccc3)C(=O)C2=O)N(CCC2CCCCC2)C1=O	-	-	0	-	-	-
CC(C)(c1ccccc1)c1ccc(OCCn2cnc3ccccc3c2=O)cc1	0	0	0	0	0	0
C[C@]12CC[C@@H]3c4ccc(OC(=O)N(CCCl)CCCl)cc4CC[C@H]3[C@@H]1CC[C@@H]2OP(=O)(O)O	-	-	0	-	-	-
COc1ccccc1C(=O)Nc1cc2c(cc1C(=O)O)OCCCO2	0	0	0	0	0	0
O=C(CNC(=O)c1ccco1)NCC(=O)OCc1ccc(C(=O)Oc2ccc(Cl)cc2)cc1	0	0	-	0	0	0
COc1cccc(NC(=O)CCc2nc(-c3ccc(C(C)(C)C)cc3)no2)c1	-	-	0	-	-	-
O=[N+]([O-])c1ccccc1/C=C/c1ccc2ccccc2n1	0	40	0	48	0	0
CN(C(=O)COC(=O)c1cccc(F)c1)c1ccccc1	0	12.6	0	0	0	0
Cc1ccc(N2CC(C(=O)OCC(=O)Nc3c(C)cccc3C)CC2=O)cc1 (centres undefined)	-	-	0	-	-	-
O=C(Nc1cccc(OC(F)(F)F)c1)c1ccc(Br)o1	0	40.3	0	0	0	0
O=C(/C=C/Sc1ccc(C(F)(F)F)cn1)c1ccccc1	0	22	0	0	0	0
CC1CCC(N2CC(=O)N(C3CCCC3)C(c3ccc(Cl)cc3)C2=O)CC1 (centres undefined)	-	-	0	-	-	-
Brc1csc(C=Nc2ccc3c(c2)OCCOCCOCCOCCO3)c1	0	0	0	0	0	0
CCCOc1ccc(CNC(=O)C2CCN(C(=O)c3sccc3-n3cccc3)CC2)cc1	-	-	0	-	-	-
Cc1c(NC(=O)c2ccc(Cl)nc2)cccc1-c1nc2cccnc2s1	0	0	0	0	0	0
C=CCN(C(=O)c1csnn1)C(C(=O)NC1CCCCC1)c1ccc(F)cc1 (centres undefined)	0	0	0	0	0	0
O=C(N/N=C/c1cccc(OC(=O)c2ccccc2Cl)c1)c1cccnc1	0	25	0	49	0	0
COCCNC(=O)Cn1nc(-c2ccccc2C)ccc1=O	0	0	0	-	0	0
SMILES	LmPK inh	CHX counter	TbPYK inhibitor	Shiga inhibitor	NS1 inh	SARS PLpro yeast
O=c1[nH]c2ccccc2nc1-c1ccc(Cl)cc1	0	18.2	0	52.3	0	0
C/C(=N\NC(=O)c1cccnc1)c1c(O)cc(C)oc1=O	0	21	0	34	0	0
COc1ccccc1CNC(=O)Cn1cccc1C(=O)c1ccccc1C	0	43	0	46	0	0
COCCCN1C(=O)c2[nH]nc(-c3ccccc3O)c2C1c1ccc(OCc2ccccc2)cc1 (centres undefined)	-	-	0	-	-	-
Cc1cc(C)cc(NC(=O)CSc2nnc(-c3cc4occc4n3C)n2-c2ccccc2C)c1	-	-	0	-	-	-
CSc1ccccc1OCc1cc(C(=O)NCCC2=CCCCC2)no1	0	0	0	27.9	0	0
CN(C)/C=C(\C#N)C(=O)Nc1ccccc1	0	32	0	57	-	0
CC(=O)c1cccc(NC(=O)c2noc3c2CC(C)CC3)c1 (centres undefined)	-	-	0	-	-	-
COc1ccccc1N1CCN(C(=O)Nc2cccc(Cl)c2)CC1	0	0	0	0	0	0

Screening data from PubChem BioAssay.
